Bioassay records from PubChem BioAssay.
Gal4-VP16 FLuc: inhibits Gal4-VP16 luciferase reporter, ROR gamma counter-screen | Potency, µM (doses to about 53.6 µM), without a hit: at the highest dose activity, negative = inhibition, actives largely listed as inhibitors | Drosophila S2 Gal4-VP16 UAS-luciferase, luminescence, 20 h | AID 2546 | actives 3.5% (n = 310,000);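 also: Gal4-VP16 expression switched on by copper sulfate through the metallothionein promoter; nearly all actives have a fitted effect of over 50% in size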
Luc counter: counter-screen: inhibitors of Kinase-Glo firefly luciferase; AID 1379; Potency, µM (highest dose often 38.3 µM), without a hit: at the top dose activity change, negative = inhibition, actives largely listed as inhibitors; Kinase-Glo luciferase, ATP luminescence, 8 min; actives 0.28% (n = 200,000); also: nearly all actives have a fitted effect of over 60% in size
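Light output from Kinase-Glo luciferase with luciferin and 10 uM ATP in 50 mM imidazole pH 7.2, KCl, MgCl2, Tween 20, BSA; compound pin-delivered, 8-min ambient incubation, then luminescence read.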
RORg inh: ROR gamma (mouse) transcription inhibition | P51450 | actives 5.4% (n = 310,000) | Drosophila S2 Gal4-RORgamma UAS-luciferase reporter, 20 h | Potency, µM (titrated, usually from 53.6 µM), inactives show at the top dose activity change, negative = inhibition, hits mostly inhibitors; also: nearly all actives have a fitted effect of over 60% in size
Target sequence (P51450 whole entry, looked up, the tested form may be a part): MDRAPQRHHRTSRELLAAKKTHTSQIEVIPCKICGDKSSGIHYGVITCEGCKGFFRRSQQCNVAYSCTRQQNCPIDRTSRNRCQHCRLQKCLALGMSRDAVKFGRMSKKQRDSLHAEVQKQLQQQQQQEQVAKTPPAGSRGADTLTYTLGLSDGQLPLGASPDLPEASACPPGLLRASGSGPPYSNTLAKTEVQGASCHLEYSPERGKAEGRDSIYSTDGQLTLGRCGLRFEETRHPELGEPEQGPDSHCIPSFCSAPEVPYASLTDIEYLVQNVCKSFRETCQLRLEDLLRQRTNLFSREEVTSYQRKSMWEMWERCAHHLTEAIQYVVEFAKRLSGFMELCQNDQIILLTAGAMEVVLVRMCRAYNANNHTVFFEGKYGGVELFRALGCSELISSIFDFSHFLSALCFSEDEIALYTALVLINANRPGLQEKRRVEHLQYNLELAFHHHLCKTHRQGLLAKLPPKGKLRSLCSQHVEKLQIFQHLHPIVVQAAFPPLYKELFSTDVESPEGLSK
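Luciferase reporter read in Schneider cells carrying Gal4-RORγ (mouse) and UAS-Photinus luciferase; cells given compound 1 h before 700 uM copper sulfate induction, then incubated 20 h at ambient temperature.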
* marks the source's active call; other numbers are inactive results; ? = inconclusive; · = no result given; [ ] = remark or other dose. A selection: hits, their analogues and other compounds. The true share with any hit is near 6.4%. Calls follow the shape of the dose curve; as a rule, active = well fitted curve in the direction sought with a large enough effect; inconclusive = small, poorly fitted or top-dose-only effect, or another doubt; inactive = no such curve, though single readings can be large; an effect the other way counts as inactive or inconclusive. % is scaled to controls: 0 for no effect and ±100 for the full control effect; potency is read from the fitted curve at half-maximal effect.

SMILES | Gal4-VP16 FLuc | Luc counter | RORg inh
O=[N+]([O-])c1cccc2ccc(/C=C/c3ccc(F)cc3)nc12 | 4% | -4% | ?
O=C(/C=C/Nc1ccc(F)cc1)c1ccc(Br)cc1 | ? | -10% | 5%
COc1ccc(N2C(=O)C(CN3CCN(C)CC3)C2c2ccccc2)cc1 (configuration not stated) | -11%[10 µM] | -3% | -8%
CC(C)(C)C(=O)Nc1cc(C(F)(F)F)ccc1N1CCOCC1 | -6% | 0% | ?
COc1ccc(NC(=O)Cc2nnc(SCC(=O)NC3=NCCS3)n2C)cc1 | 1% | · | -2%
C=CCn1c(=S)[nH]c2sc3c(c2c1=O)CCCC3 | 0.71µM* | · | 0.4µM*
Cc1cccc(-n2ncc3c2CCCC3NC(=O)Cc2c(C)noc2C)c1C (configuration not stated) | 10µM* | · | 20%
O=C(O)c1c(-n2cccc2)sc2c1CCCC2 | -9% | 2% | 1%
Cc1oc2cc3c(C(=O)N4CCCCC4)c(C)oc3cc2c1C(=O)N1CCCCC1 | ? | -4% | 2µM*
Cn1cccc1/C=N/NC(=O)c1cccc(OC(F)(F)C(F)F)c1 | ? | -2% | 10µM*
O=C(CNS(=O)(=O)c1ccc(Br)s1)NCC1COc2ccccc2O1 (configuration not stated) | 13µM* | 1% | -17%
CCOC(=O)c1sc2nc(C)nc(NC3CCC(O)CC3)c2c1C (configuration not stated) | 4% | · | 11%
Oc1ccc(C[C@H]2CNC(=S)N2CCc2cc(C(F)(F)F)cc(C(F)(F)F)c2)cc1 | -11% | · | 18µM*
Cc1cc(S(=O)(=O)N2CCOCC2)ccc1OCC(=O)Nc1ccccc1F | -1% | · | -28%
CCOCCO | 2% | · | -11%
O=C(Nc1ccccc1)Nc1nc(-c2ccc(Cl)cc2)cs1 | -13% | 1% | 3%
O=c1c2cc(Br)ccc2[nH]c(=S)n1Cc1ccccc1 | 3.5µM* | · | 2.5µM*
FC(F)(F)c1ccc(Cl)c(NC(=S)NC2CC2)c1 | 18µM* | -3% | 16µM*
Cc1nc(C(=O)NNC(=O)c2cccc(Cl)c2)c(C(F)(F)F)o1 | -75% | · | 8.9µM*
CCN(C(=O)Cc1c(C(=O)O)n(C)c2ccccc12)c1cccc(C)c1 | 8% | · | -1%
S=C(NCc1ccncc1)Nc1ccc(Br)cc1 | 0% | · | 30%
Nc1ccccc1C(O)(Cc1ccccc1)c1ccccc1 (configuration not stated) | 0% | · | -2%
COc1cc(S(=O)(=O)NCc2ccncc2)ccc1Br | 7.1µM* | · | 27%
COc1ccc(CCNC(=O)Cn2c(=O)n(-c3ccc(C)c(F)c3)c(=O)c3sccc32)cc1OC | 7%[10 µM] | -3% | 19%
Cc1cc(NC(=O)c2cc(-c3cccnc3)nc3c(C)c(C)ccc23)no1 | -26% | 0% | ?
SMILES | Gal4-VP16 FLuc | Luc counter | RORg inh
O=C(Nc1ncnc2sc3c(c12)CCCC3)c1ccncc1 | 11µM* | 3% | ?
Cc1cccc(OCC2CCCN(Cc3nc(C4CC4)no3)C2)c1 (configuration not stated) | 17% | 0% | 22%
Cc1ccc(NCc2nc3ccccc3n2CCOc2ccccc2)cc1 | ? | -10% | ?
O=C(N/N=C/c1ccc[nH]1)c1ccc(Cl)cc1 | 10µM* | -4% | 3.2µM*
O=C(CCNC(=O)Cn1ccc2ccccc2c1=O)NCc1ccccn1 | -8% | 0% | -5%
O=C(COc1cccnc1[N+](=O)[O-])c1ccc(Cl)s1 | ? | · | -44%
CN(C)S(=O)(=O)c1cccc(NC(=S)NCCc2ccccn2)c1 | 8% | 0% | 15%
O=C(Nc1ccc(Br)cc1)c1cc(Br)c(Br)s1 | 1% | · | ?
CCC(=O)c1ccc(OCC(=O)OCC(=O)c2cc(C)n(C)c2C)cc1 | 1.3µM* | · | 0.89µM*
O=S(=O)(c1ccccc1)N1CCC2(CCCN(Cc3cc(C(F)(F)F)cc(C(F)(F)F)c3)C2)CC1 | 12% | -2% | -3%
CCOC(=O)C1=C(C)NC(C)=C(C(=O)OCC)C1C(=O)OCC(=O)N(C)C | 1% | · | -19%
C=CCN(CC=C)C(=O)c1ccc2nc(Cc3ccc(OC)c(OC)c3)oc2c1 | 13µM* | · | ?
CCCNC(=O)NC(=O)CN1CCCC1c1ccc2c(c1)OCCO2 (configuration not stated) | -9% | · | 19%
C/C(=N\Nc1ccc(C(=O)O)cc1)c1ccc2c(c1)Nc1ccccc1S2 | -2% | · | 13%
O=C1CC(Sc2nnnn2-c2ccccc2)C(=O)N1c1cccc(Cl)c1 (configuration not stated) | 3.2µM* | 3% | 3.5µM*
COc1ccc(-n2nc3c(N4CCC(C(=O)NCCc5ccco5)CC4)nnc(C)c3c2C)cc1 | -5% | · | 6%
CCNC(=O)OCc1cn(-c2ccc(Cl)cc2)nn1 | 5% | 1% | 42%
CC1=NN(c2ccccc2)C(=O)C1/C=C1\NC(=S)NC1=O (configuration not stated) | 1% | 4% | 3%
CC1CCCCN1S(=O)(=O)c1ccc(NC(=O)c2cccs2)cc1 (configuration not stated) | -2% | -2% | 30%
